Experimental data taken from PubChem BioAssay (NCI).
The panel holds about 79,000 compounds, 15% with a hit somewhere; the sample as a whole holds those more often. Calls of active or inactive are those of the source. Rule as the data show it: active = growth inhibition above about 70%; inactive = the rest.

Test: NCI Yeast Anticancer Drug Screen. Data for the rad50 strain (AID 155);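 also: 0% = growth of vehicle-only cultures of the same strain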
Conditions: S. cerevisiae rad50 strain growth inhibition; at 50.0 µM; hits give high values
Procedure, shortened: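 Compounds were tested on a yeast strain with an engineered DNA damage repair alteration; the reported value is growth inhibition normalised to vehicle treatment.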

Compound	growth inhibition
COC(=O)c1ccc(NN)cc1	65.8% (inactive)
O=[N+]([O-])c1ccc(-c2nc3c(o2)CCC3)cc1	9.15% (inactive)
Cc1ccc(S(=O)(=O)N/N=C(\C=C\c2ccccc2)c2ccccc2)cc1	59.1% (inactive)
[N-]=[N+]=NC1=CC(=O)c2cccc3cccc1c23	80.8% (active)
CCOc1ccc2nc3cc(Cl)ccc3[n+](C)c2c1	85.2% (active)
Cc1ccc(C(c2ccc(N(C)C)cc2)c2ccc(N(C)C)cc2)cc1	94.5% (active)
O=[N+]([O-])c1ccc2c(c1)[n+]([O-])c1[nH]c3ccccc3c1[n+]2[O-] (tested in a mixture with another compound)	93.2% (active)
C/C(=N\NC(=S)N1CCCCCC1)c1cccc2cccnc12	94.2% (active)
CC(C)c1cc(O)c(C(C)(C)C)cc1Cl	74.5% (active)
CN(C)c1ccc(/C=C(/NC(=O)c2ccccc2)c2nc3ccc(Cl)cc3[nH]2)cc1	64.7% (inactive)
CC(C)(C)c1ccc2c(c1)C(O)(c1ccccc1)C1OC1(C(C)(C)C)C2=O (stereo not given)	96.2% (active)
CCCCCCCCCCCCOP(=O)(N1CC1(C)C)N1CC1(C)C (stereo not given)	72.7% (active)
Cc1ccc(C(=O)CC(N)C(=O)O)cc1 (stereo not given)	12.2% (inactive)
COC(=O)CCC(=O)NCCc1ccc2c([nH]c3ccccc32)c1C	55.6% (inactive)
Nc1ccc(C(=O)N/C(=C\C=C\c2ccco2)c2nc3c4c(ccc3[nH]2)C(=O)c2ccccc2C4=O)cc1	90.8% (active)
Oc1ccc(CCCCCc2ccc(O)cc2)cc1	99.5% (active)
O=C(O)C1C(C(=O)O)C2C(=O)C=CC1N2Cc1ccccc1 (stereo not given)	79.8% (active)
CC1(C)CC(=O)C(c2ccccc2[N+](=O)[O-])=C(O)C1	99.6% (active)
ON(Cc1ccccc1)C(=S)c1ccccc1	91.3% (active)
CCCCC(O)(c1ccc2nc(NC(=O)OC)[nH]c2c1)c1cccs1 (stereo not given)	7.8% (inactive)

Compound	growth inhibition
O=C(O)CC/C(=N\Nc1ccccc1)C(=O)O	97.2% (active)
CC(C)(c1ccc(OC#N)cc1)c1ccc(OC#N)cc1	66% (inactive)
C=CC(C)(CCC=C(C)C)OC(=O)Nc1ccccc1 (stereo not given)	-7.2% (inactive)
Cc1ccc(Cc2nc(=S)[nH][nH]2)cc1	1.6% (inactive)
Cc1c(Cl)c(S(N)(=O)=O)cc2c1NC=NS2(=O)=O	7.45% (inactive)
O=C(c1cccnc1)N(C1CCCCC1)C1CCCCC1	2.25% (inactive)
COc1cc(NCC(C)(O)CN2CCC(C)CC2C)c2ncccc2c1 (stereo not given)	83.2% (active)
O=C1C=CC(=Nc2cccc3c2-c2ccccc2C3)O1	99.6% (active)
CC(O)c1c2c(cc3c1CC1(C3)Cc3cc4c(c(C(C)O)c3C1)CCC4)CCC2 (stereo not given)	71.1% (active)
CCCCCCCCCCCCCCCC[N+](C)(C)CCl	85.6% (active)
CCCCC(CC)CNc1ncnc2c1cnn2C (stereo not given)	36.7% (inactive)
O=C1NN(C2=NNC3(C(=O)N2)c2ccccc2-c2ccccc23)C(c2ccccc2)=N/C1=C/c1ccc(Cl)cc1	32.4% (inactive)
CCCCc1ccc2nccc(N/N=C/c3ccc(OC)c4ccccc34)c2c1	80% (active)
CC(C)(C[NH-])C[NH-].[Cl][Pt+2]([Cl])([Cl])[Cl]	82.3% (active)
O=C(O)C1(Cc2ccc3c(c2)CCC3)Cc2ccccc2C1	90.3% (active)
CCN(CC)C(C)(C)C(=O)/C=C/c1ccc(Cl)cc1	2.2% (inactive)
CCc1ccccc1NC(=O)C(=O)C(C#N)c1c(Cl)cccc1Cl (stereo not given)	-26.7% (inactive)
COc1c(OC)c(C2(O)C(=O)N(C)c3ccccc32)c(OC)c(OC)c1C1(O)C(=O)N(C)c2ccccc21 (stereo not given)	7.2% (inactive)
Nc1ccc2ccccc2c1N=Cc1ccccc1[N+](=O)[O-]	85.8% (active)
O=[N+]([O-])C1=Cc2cc(Cl)ccc2OC1c1cccc2ccccc12 (stereo not given)	80.5% (active)

Test: NCI Yeast Anticancer Drug Screen. Data for the mec2-1 strain (AID 157)
Conditions: S. cerevisiae mec2-1 strain, at 5.0 µM (retest, dose inferred, filed as 0.5), hits give high values
Procedure, shortened: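 mec2-1 yeast strain, carrying an alteration in DNA damage repair or cell cycle control, was exposed to compounds; growth inhibition was measured relative to vehicle-treated controls.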

Compound	growth inhibition
COC(=O)c1ccc(NN)cc1	4% (inactive)
O=[N+]([O-])c1ccc(-c2nc3c(o2)CCC3)cc1	-15% (inactive)
Cc1ccc(S(=O)(=O)N/N=C(\C=C\c2ccccc2)c2ccccc2)cc1	5% (inactive)
[N-]=[N+]=NC1=CC(=O)c2cccc3cccc1c23	31% (inactive)
CCOc1ccc2nc3cc(Cl)ccc3[n+](C)c2c1	14% (inactive)
Cc1ccc(C(c2ccc(N(C)C)cc2)c2ccc(N(C)C)cc2)cc1	99% (active)
O=[N+]([O-])c1ccc2c(c1)[n+]([O-])c1[nH]c3ccccc3c1[n+]2[O-] (tested in a mixture with another compound)	55% (inactive)
C/C(=N\NC(=S)N1CCCCCC1)c1cccc2cccnc12	-5% (inactive)
CC(C)c1cc(O)c(C(C)(C)C)cc1Cl	2% (inactive)
CN(C)c1ccc(/C=C(/NC(=O)c2ccccc2)c2nc3ccc(Cl)cc3[nH]2)cc1	6% (inactive)
CC(C)(C)c1ccc2c(c1)C(O)(c1ccccc1)C1OC1(C(C)(C)C)C2=O (stereo not given)	9% (inactive)
CCCCCCCCCCCCOP(=O)(N1CC1(C)C)N1CC1(C)C (stereo not given)	2% (inactive)
Cc1ccc(C(=O)CC(N)C(=O)O)cc1 (stereo not given)	3% (inactive)
COC(=O)CCC(=O)NCCc1ccc2c([nH]c3ccccc32)c1C	5% (inactive)
Nc1ccc(C(=O)N/C(=C\C=C\c2ccco2)c2nc3c4c(ccc3[nH]2)C(=O)c2ccccc2C4=O)cc1	1% (inactive)
Oc1ccc(CCCCCc2ccc(O)cc2)cc1	15% (inactive)
O=C(O)C1C(C(=O)O)C2C(=O)C=CC1N2Cc1ccccc1 (stereo not given)	1% (inactive)
CC1(C)CC(=O)C(c2ccccc2[N+](=O)[O-])=C(O)C1	11% (inactive)
ON(Cc1ccccc1)C(=S)c1ccccc1	19% (inactive)
CCCCC(O)(c1ccc2nc(NC(=O)OC)[nH]c2c1)c1cccs1 (stereo not given)	-4% (inactive)

Compound	growth inhibition
O=C(O)CC/C(=N\Nc1ccccc1)C(=O)O	-2% (inactive)
CC(C)(c1ccc(OC#N)cc1)c1ccc(OC#N)cc1	-23% (inactive)
C=CC(C)(CCC=C(C)C)OC(=O)Nc1ccccc1 (stereo not given)	2% (inactive)
Cc1ccc(Cc2nc(=S)[nH][nH]2)cc1	-3% (inactive)
Cc1c(Cl)c(S(N)(=O)=O)cc2c1NC=NS2(=O)=O	-1% (inactive)
O=C(c1cccnc1)N(C1CCCCC1)C1CCCCC1	-2% (inactive)
COc1cc(NCC(C)(O)CN2CCC(C)CC2C)c2ncccc2c1 (stereo not given)	14% (inactive)
O=C1C=CC(=Nc2cccc3c2-c2ccccc2C3)O1	99% (active)
CC(O)c1c2c(cc3c1CC1(C3)Cc3cc4c(c(C(C)O)c3C1)CCC4)CCC2 (stereo not given)	-6% (inactive)
CCCCCCCCCCCCCCCC[N+](C)(C)CCl	99% (active)
CCCCC(CC)CNc1ncnc2c1cnn2C (stereo not given)	-3% (inactive)
O=C1NN(C2=NNC3(C(=O)N2)c2ccccc2-c2ccccc23)C(c2ccccc2)=N/C1=C/c1ccc(Cl)cc1	-13% (inactive)
CCCCc1ccc2nccc(N/N=C/c3ccc(OC)c4ccccc34)c2c1	-27% (inactive)
CC(C)(C[NH-])C[NH-].[Cl][Pt+2]([Cl])([Cl])[Cl]	93% (active)
O=C(O)C1(Cc2ccc3c(c2)CCC3)Cc2ccccc2C1	-7% (inactive)
CCN(CC)C(C)(C)C(=O)/C=C/c1ccc(Cl)cc1	-15% (inactive)
CCc1ccccc1NC(=O)C(=O)C(C#N)c1c(Cl)cccc1Cl (stereo not given)	2% (inactive)
COc1c(OC)c(C2(O)C(=O)N(C)c3ccccc32)c(OC)c(OC)c1C1(O)C(=O)N(C)c2ccccc21 (stereo not given)	-2% (inactive)
Nc1ccc2ccccc2c1N=Cc1ccccc1[N+](=O)[O-]	-10% (inactive)
O=[N+]([O-])C1=Cc2cc(Cl)ccc2OC1c1cccc2ccccc12 (stereo not given)	97% (active)
